# Results published in the supplement of paper PMC11732987, “Enantioselective OTUD7B fragment discovery through chemoproteomics screening and high-throughput optimisation” (Communications Chemistry, 2025).
# A number with no mark means an inactive call.
# Key:
# Test in all cases: log2 ratio of Biotin-Ahx-Ub-VS probe labelling (fragment/DMSO); higher = less target engagement (more negative = stronger competition), active = hit call of the paper (q ≤ 0.05, log2 ratio ≤ -1)
# Details in all cases: compound concentration: 200 uM; treatment time: 3 h
# OTUD6B = biological target: T1, OTUD6B (UniProt Q8N6M0)
# T1 sequence (whole entry): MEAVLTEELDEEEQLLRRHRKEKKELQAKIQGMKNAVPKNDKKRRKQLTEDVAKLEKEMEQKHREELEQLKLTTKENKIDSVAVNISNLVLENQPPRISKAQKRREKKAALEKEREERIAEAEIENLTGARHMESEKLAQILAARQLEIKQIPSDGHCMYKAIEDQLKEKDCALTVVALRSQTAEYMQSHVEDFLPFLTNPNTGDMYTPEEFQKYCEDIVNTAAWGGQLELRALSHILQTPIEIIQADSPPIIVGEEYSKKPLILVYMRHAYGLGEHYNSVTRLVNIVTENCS
# In short: (§1)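 Labelled DUBs from HEK293T lysate were NeutrAvidin-enriched, digested with LysC and trypsin, and run by diaPASEF LC-MS/MS. Before that, each 495 µg sample in Tris/CHAPS/IGEPAL buffer with protease inhibitors was treated in triplicate with fragment at 200 µM or vehicle for 3 h, then with Biotin-Ahx-Ub-VS at 0.5 µM final for 1 h. Values are average log2 ratios of fragment over vehicle by unpaired t-test, based on global-median-normalised Spectronaut label-free quantities from proteins with ≥2 unique peptides.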
# OTUD7B = biological target: T2, OTUD7B (UniProt Q6GQQ9)
# T2 sequence (whole entry): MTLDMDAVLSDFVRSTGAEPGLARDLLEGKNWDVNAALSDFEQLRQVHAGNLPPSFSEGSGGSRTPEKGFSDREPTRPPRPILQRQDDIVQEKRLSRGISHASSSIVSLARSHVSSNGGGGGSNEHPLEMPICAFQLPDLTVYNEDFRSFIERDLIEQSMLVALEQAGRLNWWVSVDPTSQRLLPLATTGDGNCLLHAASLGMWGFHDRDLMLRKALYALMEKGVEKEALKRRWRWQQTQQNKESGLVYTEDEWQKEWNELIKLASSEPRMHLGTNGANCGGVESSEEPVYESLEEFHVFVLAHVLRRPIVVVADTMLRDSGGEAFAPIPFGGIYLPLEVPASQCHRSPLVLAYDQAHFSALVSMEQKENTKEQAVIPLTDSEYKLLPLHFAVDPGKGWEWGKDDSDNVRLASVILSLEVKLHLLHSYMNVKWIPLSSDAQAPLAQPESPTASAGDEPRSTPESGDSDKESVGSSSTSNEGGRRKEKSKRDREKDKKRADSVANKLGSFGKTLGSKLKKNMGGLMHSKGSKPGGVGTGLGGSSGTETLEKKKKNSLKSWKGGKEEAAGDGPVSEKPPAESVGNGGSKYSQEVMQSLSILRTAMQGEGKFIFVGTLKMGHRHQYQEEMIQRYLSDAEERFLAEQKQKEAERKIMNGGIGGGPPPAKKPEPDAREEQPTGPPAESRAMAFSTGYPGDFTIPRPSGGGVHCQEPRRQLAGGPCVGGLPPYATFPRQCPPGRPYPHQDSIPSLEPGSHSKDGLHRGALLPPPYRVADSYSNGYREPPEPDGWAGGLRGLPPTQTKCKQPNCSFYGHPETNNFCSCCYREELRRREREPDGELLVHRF
# In short: as §1
# PRPF8 = PRPF8 (UniProt Q6P2Q9)
# In short: as §1
# PSMD7 = biological target: T3, PSMD7 (UniProt P51665)
# T3 sequence (whole entry): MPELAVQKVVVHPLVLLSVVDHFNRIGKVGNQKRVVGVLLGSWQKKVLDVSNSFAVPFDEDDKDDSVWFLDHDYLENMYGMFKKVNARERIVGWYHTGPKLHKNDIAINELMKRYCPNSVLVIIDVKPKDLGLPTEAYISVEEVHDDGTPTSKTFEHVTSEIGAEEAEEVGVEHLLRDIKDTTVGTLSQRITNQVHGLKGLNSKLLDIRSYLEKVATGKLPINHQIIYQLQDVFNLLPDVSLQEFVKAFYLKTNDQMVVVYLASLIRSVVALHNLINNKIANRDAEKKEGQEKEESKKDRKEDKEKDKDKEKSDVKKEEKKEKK
# In short: as §1
# UCHL1 = UCHL1 (UniProt P09936)
# In short: as §1
# UCHL3 = biological target: T4, UCHL3 (UniProt P15374)
# T4 sequence (whole entry): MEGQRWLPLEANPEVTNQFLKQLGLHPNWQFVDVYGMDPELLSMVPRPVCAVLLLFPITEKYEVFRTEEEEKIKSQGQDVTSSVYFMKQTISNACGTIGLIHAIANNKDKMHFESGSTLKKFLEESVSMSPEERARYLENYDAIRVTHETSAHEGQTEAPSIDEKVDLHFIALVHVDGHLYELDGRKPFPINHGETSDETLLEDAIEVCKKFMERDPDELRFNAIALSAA
# In short: as §1
# UCHL5 = biological target: T5, UCHL5 (UniProt Q9Y5K5)
# T5 sequence (whole entry): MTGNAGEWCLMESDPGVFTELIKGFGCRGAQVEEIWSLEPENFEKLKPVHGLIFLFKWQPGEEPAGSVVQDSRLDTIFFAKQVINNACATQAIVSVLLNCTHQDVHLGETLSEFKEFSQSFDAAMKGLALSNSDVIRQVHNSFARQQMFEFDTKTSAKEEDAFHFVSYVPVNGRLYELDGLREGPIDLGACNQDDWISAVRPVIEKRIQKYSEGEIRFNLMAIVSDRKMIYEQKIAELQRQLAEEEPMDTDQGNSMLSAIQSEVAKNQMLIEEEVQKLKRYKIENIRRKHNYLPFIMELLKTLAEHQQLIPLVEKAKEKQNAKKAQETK
# In short: as §1
# USP10 = USP10 (UniProt Q14694)
# In short: as §1
# USP15 = biological target: T6, USP15 (UniProt Q9Y4E8)
# T6 sequence (whole entry): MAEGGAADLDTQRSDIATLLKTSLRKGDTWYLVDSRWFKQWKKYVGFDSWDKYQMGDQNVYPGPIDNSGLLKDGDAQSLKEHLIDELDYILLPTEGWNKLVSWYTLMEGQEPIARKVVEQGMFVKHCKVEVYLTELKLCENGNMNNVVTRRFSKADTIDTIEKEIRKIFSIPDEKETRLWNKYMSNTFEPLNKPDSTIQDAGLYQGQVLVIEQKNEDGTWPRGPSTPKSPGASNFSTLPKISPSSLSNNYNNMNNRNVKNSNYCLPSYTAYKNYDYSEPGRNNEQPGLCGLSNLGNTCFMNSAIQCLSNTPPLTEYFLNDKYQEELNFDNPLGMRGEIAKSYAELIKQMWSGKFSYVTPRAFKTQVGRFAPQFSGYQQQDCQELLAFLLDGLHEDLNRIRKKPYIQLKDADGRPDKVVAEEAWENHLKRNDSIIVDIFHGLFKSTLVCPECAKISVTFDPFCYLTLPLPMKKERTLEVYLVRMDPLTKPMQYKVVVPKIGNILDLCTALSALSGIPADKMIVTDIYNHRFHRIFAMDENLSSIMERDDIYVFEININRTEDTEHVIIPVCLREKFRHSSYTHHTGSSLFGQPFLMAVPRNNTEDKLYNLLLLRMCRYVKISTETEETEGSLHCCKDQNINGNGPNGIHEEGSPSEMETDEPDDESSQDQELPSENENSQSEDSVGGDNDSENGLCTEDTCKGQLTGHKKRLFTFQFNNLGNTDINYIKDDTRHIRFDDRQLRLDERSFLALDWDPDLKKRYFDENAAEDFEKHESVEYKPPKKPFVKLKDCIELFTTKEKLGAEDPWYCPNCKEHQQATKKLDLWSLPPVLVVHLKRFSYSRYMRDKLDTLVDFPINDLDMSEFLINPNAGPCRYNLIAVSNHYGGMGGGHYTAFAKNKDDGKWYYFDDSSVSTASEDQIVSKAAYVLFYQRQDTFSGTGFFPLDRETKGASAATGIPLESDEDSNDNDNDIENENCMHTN
# In short: as §1
# Chain of UCHL1 (P09936 whole entry, looked up): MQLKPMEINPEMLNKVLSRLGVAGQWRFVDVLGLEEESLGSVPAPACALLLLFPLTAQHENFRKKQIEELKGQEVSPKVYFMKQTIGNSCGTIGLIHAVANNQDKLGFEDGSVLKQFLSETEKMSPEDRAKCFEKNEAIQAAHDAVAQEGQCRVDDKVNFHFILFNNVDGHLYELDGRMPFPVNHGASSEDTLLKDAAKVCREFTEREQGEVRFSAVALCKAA
# Chain of USP10 (Q14694 whole entry): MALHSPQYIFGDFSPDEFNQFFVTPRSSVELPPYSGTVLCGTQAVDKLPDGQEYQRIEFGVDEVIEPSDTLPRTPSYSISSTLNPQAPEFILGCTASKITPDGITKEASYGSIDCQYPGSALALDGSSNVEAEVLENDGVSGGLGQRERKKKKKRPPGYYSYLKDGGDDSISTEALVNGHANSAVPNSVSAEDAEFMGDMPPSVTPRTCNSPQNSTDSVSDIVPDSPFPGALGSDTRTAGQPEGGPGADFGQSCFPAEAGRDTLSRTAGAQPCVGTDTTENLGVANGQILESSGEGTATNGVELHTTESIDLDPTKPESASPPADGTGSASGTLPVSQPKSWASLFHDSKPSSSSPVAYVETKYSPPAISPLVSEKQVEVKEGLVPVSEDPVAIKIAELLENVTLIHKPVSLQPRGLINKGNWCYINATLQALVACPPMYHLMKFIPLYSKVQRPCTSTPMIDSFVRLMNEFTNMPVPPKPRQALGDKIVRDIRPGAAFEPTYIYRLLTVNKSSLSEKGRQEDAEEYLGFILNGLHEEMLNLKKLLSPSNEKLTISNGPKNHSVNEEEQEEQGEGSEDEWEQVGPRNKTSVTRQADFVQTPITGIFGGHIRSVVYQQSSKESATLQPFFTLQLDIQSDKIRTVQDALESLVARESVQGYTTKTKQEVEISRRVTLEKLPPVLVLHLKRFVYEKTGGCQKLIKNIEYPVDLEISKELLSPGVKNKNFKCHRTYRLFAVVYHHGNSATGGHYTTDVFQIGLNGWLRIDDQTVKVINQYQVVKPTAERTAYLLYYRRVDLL
smiles,measurement,setting,value
Cc1c(C#N)c(NC(=O)CCl)n(Cc2ccco2)c1C,log2 ratio of Biotin-Ahx-Ub-VS probe labelling,OTUD6B,-0.163
same,log2 ratio of Biotin-Ahx-Ub-VS probe labelling,OTUD7B,-1.87 (active)
same,log2 ratio of Biotin-Ahx-Ub-VS probe labelling,PRPF8,0.194
same,log2 ratio of Biotin-Ahx-Ub-VS probe labelling,PSMD7,0.0239
same,log2 ratio of Biotin-Ahx-Ub-VS probe labelling,UCHL1,-1.43 (active)
same,log2 ratio of Biotin-Ahx-Ub-VS probe labelling,UCHL3,0.496
same,log2 ratio of Biotin-Ahx-Ub-VS probe labelling,UCHL5,-0.133
same,log2 ratio of Biotin-Ahx-Ub-VS probe labelling,USP10,-0.259
same,log2 ratio of Biotin-Ahx-Ub-VS probe labelling,USP15,-0.505
